Assay results from PubChem BioAssay (NCI).
About 83,000 compounds went through this panel and 20% of them were active in at least one assay; those are over-represented in the sample as a whole.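 Activity criterion: percent growth below 10, measured after cells in 96-well plates were exposed to a single compound concentration for 48 hours.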 Calls of active or inactive are those of the source.

Columns and labels:
Assay in all cases: NCI-60 one-dose screen, 48 h (100 = growth as untreated, 0 = no growth, -100 = all killed)
Conditions in all cases: 10 µM unless noted
NCI-H23 lung = system: NCI-H23 lung
NCI-H226 lung = system: NCI-H226 lung
NCI-H322M lung = system: NCI-H322M lung
HOP-62 NSCLC = system: HOP-62 NSCLC
NCI-H460 lung = system: NCI-H460 lung
HOP-92 NSCLC = system: HOP-92 NSCLC
NCI-H522 lung = system: NCI-H522 lung
A549/ATCC NSCLC = system: A549/ATCC NSCLC
786-0 renal = system: 786-0 renal
COLO 205 colon = system: COLO 205 colon

Measured: growth

COc1ccc(Nc2nc(Nc3cc(C)[nH]n3)c3cc(OC)c(OC)cc3n2)cc1
active: NCI-H23 lung -74.7% [20 µM] | NCI-H226 lung -47.2% [20 µM] | NCI-H322M lung -100% [20 µM] | HOP-62 NSCLC -73.3% [20 µM] | NCI-H460 lung -75.9% [20 µM] | HOP-92 NSCLC -84.6% [20 µM] | NCI-H522 lung -39.1% [20 µM] | A549/ATCC NSCLC -61.2% [20 µM] | 786-0 renal -83.3% [20 µM] | COLO 205 colon -61% [20 µM]

CC(C)C(=O)Nc1ncc(C(=O)NCCN(Cc2ccccc2)C(=O)c2ccc(S(=O)(=O)Nc3ccccc3)cc2)s1
inactive: NCI-H23 lung 97.3% | NCI-H226 lung 98% | NCI-H322M lung 98.9% | HOP-62 NSCLC 94.3% | NCI-H460 lung 99.8% | HOP-92 NSCLC 106% | NCI-H522 lung 83.6% | A549/ATCC NSCLC 103% | 786-0 renal 96.6% | COLO 205 colon 118%

CN1CCN(Cc2ccc(NC(=O)c3cc(C#Cc4cnc(N)c5ncccc45)n(C)n3)cc2C(F)(F)F)CC1
inactive: NCI-H23 lung 97.8% | NCI-H226 lung 115% | NCI-H322M lung 127% | HOP-62 NSCLC 100% | HOP-92 NSCLC 103% | NCI-H522 lung 99.7% | A549/ATCC NSCLC 47.5% | COLO 205 colon 115%
active: NCI-H460 lung 9.09% | 786-0 renal 9.92%

COc1ccc(-c2ccc(-c3ccc(C(=N)N)nc3)s2)cc1
inactive: NCI-H226 lung 83.4% | HOP-92 NSCLC 77.9%
active: NCI-H23 lung -29.9% | NCI-H322M lung -19.8% | HOP-62 NSCLC -54.9% | NCI-H460 lung -85.1% | NCI-H522 lung -44.9% | A549/ATCC NSCLC -56.7% | 786-0 renal -84.2% | COLO 205 colon -52.2%

CCN1CCN(C(=O)[C@]23CC[C@@H](C)[C@H](C)[C@@H]2C2=CC[C@@H]4[C@@]5(C)C/C(=C/c6ccncc6)C(=O)C(C)(C)[C@@H]5CC[C@@]4(C)[C@]2(C)CC3)CC1
inactive: NCI-H23 lung 20.8% | NCI-H226 lung 24.7% | NCI-H322M lung 53.2% | HOP-62 NSCLC 33.2% | HOP-92 NSCLC 45.2% | NCI-H522 lung 23.4% | A549/ATCC NSCLC 25.5% | 786-0 renal 19.6%
active: NCI-H460 lung -6.85% | COLO 205 colon -15.6%

C=C(C)Cn1c(SCC(=O)c2cccs2)nc2sc3c(c2c1=O)CCCC3
active: NCI-H460 lung 8.41%
inactive: NCI-H23 lung 72.8% | NCI-H226 lung 58.3% | NCI-H322M lung 67.9% | HOP-62 NSCLC 73.5% | HOP-92 NSCLC 92.4% | NCI-H522 lung 58.1% | A549/ATCC NSCLC 41.1% | 786-0 renal 52.6% | COLO 205 colon 43.6%

N#CC1=C(N)Oc2c(ccc3cccnc23)C1c1ccccc1 (stereo not given)
active: COLO 205 colon 9.2%
inactive: NCI-H23 lung 17.7% | NCI-H226 lung 54% | NCI-H322M lung 39.2% | HOP-62 NSCLC 43.2% | NCI-H460 lung 16% | HOP-92 NSCLC 32.3% | NCI-H522 lung 20.3% | A549/ATCC NSCLC 32% | 786-0 renal 35.3%

Nc1c(C(=O)c2ccc(Cl)cc2)sc(Nc2ccccc2)c1-c1nc2ccccc2s1
inactive: NCI-H23 lung 17% | NCI-H226 lung 49.9% | NCI-H322M lung 30.5% | A549/ATCC NSCLC 17.8% | COLO 205 colon 51.4%
active: HOP-62 NSCLC -7.72% | NCI-H460 lung -0.299% | HOP-92 NSCLC -18.7% | NCI-H522 lung 7.38% | 786-0 renal 8.1%

CN(C)C(=S)NN=C(c1ccccn1)c1ccccn1
active: NCI-H460 lung 0.166%
inactive: NCI-H23 lung 38.5% | NCI-H226 lung 24.6% | NCI-H322M lung 11.5% | HOP-62 NSCLC 26% | HOP-92 NSCLC 64.7% | NCI-H522 lung 13.7% | A549/ATCC NSCLC 12.9% | 786-0 renal 14.6% | COLO 205 colon 38%

O=C(Nc1ccc(Cl)cc1)C1=NCCCCN1
inactive: NCI-H23 lung 92% | NCI-H226 lung 84.7% | NCI-H322M lung 83.5% | HOP-62 NSCLC 70.7% | NCI-H460 lung 86.3% | HOP-92 NSCLC 89.9% | NCI-H522 lung 82.6% | A549/ATCC NSCLC 92.6% | 786-0 renal 99.9% | COLO 205 colon 99.6%

FC(F)(F)c1cc(N2CCCCC2)nc(NCCCNc2ccnc3cc(Cl)ccc23)n1
inactive: NCI-H23 lung 27.2% | NCI-H226 lung 73.6% | NCI-H322M lung 80% | HOP-62 NSCLC 73.5% | NCI-H460 lung 74.4% | HOP-92 NSCLC 32.9% | NCI-H522 lung 47.4% | A549/ATCC NSCLC 50.5% | 786-0 renal 59.7%
active: COLO 205 colon 7.41%

COc1ccc(C(=O)/C=C/c2ccc(Cl)cc2)cc1S(N)(=O)=O
active: HOP-92 NSCLC -26.6% | 786-0 renal -30.7%
inactive: NCI-H23 lung 87.8% | NCI-H226 lung 84.3% | NCI-H322M lung 29.1% | HOP-62 NSCLC 53.6% | NCI-H460 lung 65.8% | NCI-H522 lung 56.9% | A549/ATCC NSCLC 54.5% | COLO 205 colon 60.6%

C=C(C[n+]1ccccc1)[C@@H]1CC[C@]2(C(=O)OC)CC[C@]3(C)[C@H](CC[C@@H]4[C@@]5(C)CCC(=O)C(C)(C)[C@@H]5CC[C@]43C)[C@@H]12
inactive: NCI-H23 lung 87.9% | NCI-H226 lung 90.3% | NCI-H322M lung 96.3% | HOP-62 NSCLC 103% | NCI-H460 lung 98.3% | HOP-92 NSCLC 67.4% | NCI-H522 lung 55.5% | A549/ATCC NSCLC 93.3% | 786-0 renal 101% | COLO 205 colon 56.1%

CC(C)n1cc(C2=C(c3cccc4ccccc34)C(=O)NC2=O)c2cc(Br)ccc21
inactive: NCI-H23 lung 49% | NCI-H226 lung 37.8% | NCI-H322M lung 87.5% | HOP-62 NSCLC 78.5% | NCI-H460 lung 67.5% | HOP-92 NSCLC 158% | NCI-H522 lung 79.9% | A549/ATCC NSCLC 60.5% | 786-0 renal 54.9% | COLO 205 colon 62.2%

COc1cc(/C=C2\CN(S(=O)(=O)c3ccc(C)cc3)C/C(=C\c3cc(CN4CCCC4)c(O)c(OC)c3)C2=O)cc(CN2CCCC2)c1O
inactive: NCI-H226 lung 31.9% | NCI-H322M lung 10.8% | A549/ATCC NSCLC 21.2%
active: NCI-H23 lung -53.5% | HOP-62 NSCLC 4.13% | NCI-H460 lung -67.4% | HOP-92 NSCLC -16.7% | NCI-H522 lung -36.2% | 786-0 renal -74.7% | COLO 205 colon -49.4%

N#CSCc1cc(Cl)c(CSC#N)cc1Cl
inactive: NCI-H23 lung 72.8% | NCI-H226 lung 73.3% | NCI-H322M lung 112% | HOP-62 NSCLC 113% | NCI-H460 lung 74.6% | HOP-92 NSCLC 11.8% | NCI-H522 lung 22.5% | A549/ATCC NSCLC 120% | 786-0 renal 71.4% | COLO 205 colon 61.6%

CCN1CCN(c2nc(NNC(=O)c3ccc(OC)cc3)nc(N3CCN(C(c4ccccc4)c4ccccc4)CC3)n2)CC1
inactive: NCI-H23 lung 53.3% | NCI-H226 lung 71.9% | NCI-H322M lung 84.1% | HOP-62 NSCLC 83.6% | HOP-92 NSCLC 58.7% | NCI-H522 lung 85.3% | A549/ATCC NSCLC 64.4% | 786-0 renal 22.9%
active: NCI-H460 lung -6.88% | COLO 205 colon -8.98%

Oc1c(Cl)cc(Cl)c2ccc(CN3CCNCC3)nc12
inactive: NCI-H23 lung 52.7% | NCI-H226 lung 61.6% | NCI-H322M lung 58.1% | HOP-62 NSCLC 29.3% | NCI-H460 lung 31.8% | HOP-92 NSCLC 54.1% | NCI-H522 lung 67.8% | A549/ATCC NSCLC 30.8% | 786-0 renal 49.2% | COLO 205 colon 102%

CCCn1cnc2c(c1=N)C(c1ccc(Cl)cc1)c1sc3c(F)cccc3c1O2 (stereo not given)
inactive: NCI-H23 lung 81.8% | NCI-H226 lung 85.5% | NCI-H322M lung 75.6% | HOP-62 NSCLC 96.9% | NCI-H460 lung 66.2% | HOP-92 NSCLC 79.3% | NCI-H522 lung 69.7% | A549/ATCC NSCLC 76% | 786-0 renal 69.3%
active: COLO 205 colon -67.9%

O=C1/C(=C/c2cccc([N+](=O)[O-])c2)COc2ccc(O)c(O)c21
active: NCI-H23 lung -27.4% | HOP-62 NSCLC -31.3% | NCI-H460 lung 4.3% | HOP-92 NSCLC -43.1% | NCI-H522 lung -71.3% | A549/ATCC NSCLC 9.74% | 786-0 renal -87.9% | COLO 205 colon -18.2%
inactive: NCI-H226 lung 81.5% | NCI-H322M lung 28.7%

C=CCNc1ccc2c3c(cccc13)C(=O)N(CC=C)C2=O
inactive: NCI-H23 lung 96% | NCI-H226 lung 93.7% | NCI-H322M lung 102% | HOP-62 NSCLC 108% | NCI-H460 lung 99.9% | HOP-92 NSCLC 49.6% | NCI-H522 lung 99.4% | A549/ATCC NSCLC 103% | 786-0 renal 101% | COLO 205 colon 110%

COc1cccc(CNc2nnc(C)c(C)n2)c1O
inactive: NCI-H23 lung 96.5% | NCI-H226 lung 89.1% | NCI-H322M lung 108% | HOP-62 NSCLC 95.6% | NCI-H460 lung 102% | HOP-92 NSCLC 81.2% | NCI-H522 lung 90.7% | A549/ATCC NSCLC 93.7% | 786-0 renal 104% | COLO 205 colon 109%

Nc1ncc(-c2ccc3ncnc(N4CCc5ccc(Cl)cc54)c3c2)cn1
active: NCI-H226 lung 0.981% | NCI-H322M lung -15.4% | HOP-62 NSCLC -11.9% | NCI-H460 lung 4.03% | HOP-92 NSCLC -34.5% | NCI-H522 lung -15.7% | A549/ATCC NSCLC 0.08% | 786-0 renal -0.891% | COLO 205 colon -25.8%
inactive: NCI-H23 lung 12.4%

O=C(CN1C(=O)NC2NC(=O)NC21)N/N=C/c1cccc([N+](=O)[O-])c1 (stereo not given)
inactive: NCI-H23 lung 104% | NCI-H226 lung 94% | NCI-H322M lung 108% | HOP-62 NSCLC 107% | NCI-H460 lung 107% | HOP-92 NSCLC 123% | NCI-H522 lung 97.3% | A549/ATCC NSCLC 112% | 786-0 renal 106% | COLO 205 colon 122%

CN(CCNc1ccc(C(=N)N)cc1)c1ccc(C(=N)N)cc1
inactive: NCI-H23 lung 81.3% | NCI-H226 lung 52.7% | NCI-H322M lung 71% | HOP-62 NSCLC 112% | NCI-H460 lung 47.9% | HOP-92 NSCLC 62.7% | NCI-H522 lung 87.6% | A549/ATCC NSCLC 41.9% | 786-0 renal 102% | COLO 205 colon 135%

COc1ccc(C(=O)C2OC3=C(C(=O)CC(C)(C)C3)C2c2cccc(Oc3ccccc3)c2)cc1 (stereo not given)
inactive: NCI-H23 lung 97% | NCI-H226 lung 86.9% | NCI-H322M lung 95.1% | HOP-62 NSCLC 97% | NCI-H460 lung 96.9% | HOP-92 NSCLC 76.4% | NCI-H522 lung 76.3% | A549/ATCC NSCLC 85.7% | 786-0 renal 93% | COLO 205 colon 110%
